This is part of a sample that, as a whole, favours compounds with a hit. Of some 83,000 tested, about 20% had one in any assay.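 Cells were grown in 96-well plates and exposed to the test compound at a single concentration for 48 hours; results are reported as percent growth, with values below 10 considered active.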 Values without a mark were called inactive. Active and inactive are the calls of the source.

Experiment in all cases: NCI-60 one-dose screen, 48 h (100 = growth as untreated, 0 = no growth, -100 = all killed)
What all share (details): 10 µM unless noted

Experiment [1] deals with T-47D breast.
Experiment [2] has as its system BT-549 breast.
Experiment [3] has as its system MDA-MB-435 melanoma.
In experiment [4] the test system is SW-620 colon.
Experiment [5] deals with MCF7 breast.
Experiment [6] relates to HCT-116 colon.
Experiment [7] deals with HCC-2998 colon.
Experiment [8] relates to KM12 colon.

Take `CC(=O)[C@@H]1CC[C@]2(C(N)=O)CC[C@]3(C)[C@H](CC[C@@H]4[C@@]5(C)CCC(=O)C(C)(C)[C@@H]5CC[C@]43C)[C@@H]12`: the growth in experiment [1] is 80.2%; in experiment [2] it was 93.3%; in experiment [3], 99.9%; in experiment [4] it was 110%; in experiment [5], 89.9%; in experiment [6], 90.4%. In addition, the growth is 107% in experiment [7] and 100% in experiment [8].
On to `CN(C)c1ccc(-c2c(C#N)c(N)n3nc(N)c(C#N)c3c2C#N)cc1`, for which the growth in experiment [1] was 59.5%; in experiment [2] it was 69.1%; in experiment [3], 97%; in experiment [4] it was 112%; in experiment [5], 99.3%; in experiment [6], 99.3%. Also, the growth in experiment [7] was 83.6%; in experiment [8], 75.4%.
In the case of `O=C1C(=O)c2c(nc3ncccn23)-c2ccccc21`, the growth in experiment [1] is -48.5% (active); in experiment [2], -94% (active); in experiment [3], -93.8% (active); in experiment [4], -60.6% (active); in experiment [5] it was -53.8% (active); in experiment [6], -79% (active). Moreover, the figures for the growth in experiment [7] and in experiment [8] were -92.7% (active) and -62.6% (active), respectively.
Consider `CN1CCN(CC#CCNC(=O)[C@]23CCC(C)(C)C[C@H]2C2=CC[C@@H]4[C@@]5(C)Cc6c([nH]c7ccccc67)C(C)(C)[C@@H]5CC[C@@]4(C)[C@]2(C)CC3)CC1`, for which the growth in experiment [1] is 94.4%; in experiment [2], 101%; in experiment [3] it was 47.2%; in experiment [4], 46.8%; in experiment [5] it was 32.4%; in experiment [6], 22.5%. Also, the growth was 80% in experiment [7] and 52.3% in experiment [8].
For the compound `[2H]C1([2H])NC([2H])([2H])C([2H])([2H])N(c2ccc(Nc3ncc4cc(C(=O)N(C)C)n(C5CCCC5)c4n3)nc2)C1([2H])[2H]`, the growth in experiment [1] was 68%; in experiment [2], 92.9%; in experiment [3], 68.7%; in experiment [4] it was 42.2%; in experiment [5] it was 45%; in experiment [6], 55.3%. Besides, the growth in experiment [7] is 89.9%; in experiment [8], 54.5%.
Take `FC(F)(F)Oc1cccc(-c2cc(NCCCCCCNc3cc(-c4cccc(OC(F)(F)F)c4)nc4ccc(N5CCCC5)cc34)c3cc(N4CCCC4)ccc3n2)c1`: the growth in experiment [1] was -46.4% (active); in experiment [2], 105%; in experiment [3], -87.6% (active); in experiment [4], -78.8% (active); in experiment [5], -64.7% (active); in experiment [6], -66.6% (active). Further, the growth is -85.3% (active) in experiment [7] and -90.4% (active) in experiment [8].
On to `CC(C)(C)CC(C)(C)Nc1c(-c2ccc3c(c2)OCO3)nc2cnccn12`, for which the growth is 84.2% in experiment [1]; 82.2% in experiment [2]; 99.1% in experiment [3]; 109% in experiment [4]; 74.1% in experiment [5]; 5.36% (active) in experiment [6]. The growth in experiment [7] was 93.7%; in experiment [8], 96.2%.
In the case of `Cc1cn(-c2cc(C(=O)Nc3cccc(C#Cc4cccc5[nH]nc(N)c45)c3)cc(C(F)(F)F)c2)cn1`, the growth in experiment [1] is 54.2%; in experiment [2], 43.2%; in experiment [3], 41.7%; in experiment [4], 43.1%; in experiment [5], 64.8%; in experiment [6], 23.3%. For the same compound, the growth is 62.8% in experiment [7] and 64.6% in experiment [8].
For `COC(=O)CCCCCCCCC1(C)C=CC(C(C)O)=CC1` (configuration not stated), the growth in experiment [1] was 99.9%; in experiment [2], 108%; in experiment [3] it was 112%; in experiment [4], 91.2%; in experiment [5], 101%; in experiment [6], 99.7%. For the same compound, the values for the growth in experiment [7] and in experiment [8] were 98.7% and 99.8%, respectively.
`COc1cccc(C(Cc2ccccc2)Nc2ccccc2)c1OC` (configuration not stated): the growth was 80.6% in experiment [1]; 101% in experiment [2]; 105% in experiment [3]; 95.1% in experiment [4]; 102% in experiment [5]; 77% in experiment [6]. The growth in experiment [7] is 91.2%; in experiment [8], 99.6%.
As for `CCCCCCc1nc2nc(Cl)c(Cl)nc2[nH]1`, the growth in experiment [1] was 22.7%; in experiment [2], 66.5%; in experiment [3], 61.9%; in experiment [4], 87.6%; in experiment [5] it was 64.4%; in experiment [6], 57.1%. Further, the growth was 61.3% in experiment [7] and 47.6% in experiment [8].
As to `N#CC1=C(N)Oc2c(ccc3ccccc23)C1c1ccc([N+](=O)[O-])cc1` (configuration not stated), the growth in experiment [1] was 74.6%; in experiment [2], 83.1%; in experiment [3] it was 6.07% (active); in experiment [4] it was 55.5%; in experiment [5], 51.8%; in experiment [6], 68.8%. For the same compound, the values for the growth in experiment [7] and in experiment [8] were 85.9% and 50.4%, respectively.
On to `C=C1C(=O)O[C@H]2[C@H]1CC/C(COC(=O)/C=C/c1c[nH]c3ccccc13)=C\CC[C@@]1(C)O[C@@H]21`, for which the growth in experiment [1] was -68.3% (active); in experiment [2] it was -69.6% (active); in experiment [3], -88.5% (active); in experiment [4], -74.7% (active); in experiment [5], -40.1% (active); in experiment [6] it was -83.8% (active). Moreover, the growth in experiment [7] was -88.1% (active); in experiment [8], -51.6% (active).
Turning to `COc1cc(C2CC(c3cccc(Nc4ccncc4)c3)=NN2c2ccc(Cl)cc2)cc(OC)c1OC` (configuration not stated), the growth in experiment [1] is 71.3%; in experiment [2] it was 107%; in experiment [3], -88.3% (active); in experiment [4], -66.6% (active); in experiment [5], -36.1% (active); in experiment [6], 105%. Moreover, the results for the growth in experiment [7] and in experiment [8] were -36.2% (active) and -74.5% (active), respectively.
On to `O=C(OCc1nc2nc(Cl)nc(N3CCOCC3)c2[nH]1)n1ccnc1`, for which the growth was -49.2% (active) in experiment [1]; 9.52% (active) in experiment [2]; -55.1% (active) in experiment [3]; -59.1% (active) in experiment [4]; 4.72% (active) in experiment [5]; -82.4% (active) in experiment [6]. For the same compound, the growth was 65.3% in experiment [7] and 13.7% in experiment [8].
For the compound `CCn1cc(C2NC(=O)c3ccccc3N2)c2cccc(C)c21` (configuration not stated), the growth is 36.9% in experiment [1]; 48.7% in experiment [2]; -31.9% (active) in experiment [3]; 24.7% in experiment [4]; 16.9% in experiment [5]; 7.91% (active) in experiment [6]. Also, the values for the growth in experiment [7] and in experiment [8] were 9.07% (active) and 15.9%, respectively.
With `NC(=S)N/N=C(/c1ccccc1)c1ccccc1N`, the growth in experiment [1] was 43.7%; in experiment [2], 104%; in experiment [3], 90.4%; in experiment [4], 79.2%; in experiment [5], 39.7%; in experiment [6], 3.36% (active). The growth in experiment [7] is 113%; in experiment [8] it was 98.9%.
Consider `CC(N)C(=O)NNc1n[nH]c(=S)n1N` (configuration not stated), for which the growth in experiment [1] is 98.6%; in experiment [2], 87.1%; in experiment [3], 96.1%; in experiment [4] it was 93.1%; in experiment [5] it was 93.7%; in experiment [6], 103%. The growth in experiment [7] and in experiment [8] was 102% throughout.
For the compound `CC(C)[N+](C)(CCOC(COc1ccccc1)COc1ccccc1)C(C)C`, the growth in experiment [1] is 85.7%; in experiment [2] it was 80.6%; in experiment [3] it was 91.9%; in experiment [4], 102%; in experiment [5], 91.4%; in experiment [6], 92.2%. The growth in experiment [7] was 96.7%; in experiment [8], 83.5%.
`FCc1nc2nc(Cl)c(Cl)nc2[nH]1`: the growth in experiment [1] is 101%; in experiment [2] it was 104%; in experiment [3], 107%; in experiment [4], 103%; in experiment [5] it was 96.5%; in experiment [6] it was 101%. Besides, the growth in experiment [7] and in experiment [8] was 104% throughout.
Regarding `O=C(c1ccccc1)N1N=C(c2ccc(-n3ccc(C(F)(F)F)n3)cc2)CC1c1ccc[nH]1` (configuration not stated), the growth in experiment [1] is 73.5%; in experiment [2] it was 116%; in experiment [3], 96%; in experiment [4], 98.9%; in experiment [5], 91.5%; in experiment [6] it was 93.7%. Moreover, the growth in experiment [7] is 115%; in experiment [8], 79.7%.
As to `COc1ccc(-c2nc(SC(C)C)nc(NNC(N)=O)c2C#N)cc1`, the growth was 84.8% in experiment [1]; 102% in experiment [2]; 3.51% (active) in experiment [3]; 50.7% in experiment [4]; 84.3% in experiment [5]; 102% in experiment [6]. The results for the growth in experiment [7] and in experiment [8] were 88.9% and 58.6%, respectively.
`COc1ccc(C2CC(c3cccc(Nc4ccncc4)c3)=NN2c2ccccc2)cc1` (configuration not stated): the growth in experiment [1] is 68.9%; in experiment [2], -16.1% (active); in experiment [3], -57% (active); in experiment [4] it was -72.2% (active); in experiment [5], 8.74% (active); in experiment [6], 1.38% (active). In addition, the growth in experiment [7] was -52.5% (active); in experiment [8] it was -18.1% (active).
`Cc1cccc(C)c1-c1cc(Cc2ccc(Cl)cc2)c(=O)[nH]n1`: the growth is 86.4% in experiment [1]; 86.1% in experiment [2]; 119% in experiment [3]; 104% in experiment [4]; 97.2% in experiment [5]; 96.9% in experiment [6]. The growth was 86.4% in experiment [7] and 103% in experiment [8].
As for `COc1cc2nc(-c3ccc(C(F)(F)F)cc3)cc(OCCCN3CCC(O)CC3)c2cc1OC`, the growth in experiment [1] was 24.7%; in experiment [2] it was 26.5%; in experiment [3] it was -29% (active); in experiment [4], 15.9%; in experiment [5], 37.3%; in experiment [6] it was 15%. Further, the growth in experiment [7] is 52.5%; in experiment [8] it was 26.5%.
With `COC(=O)C(c1ccccc1)C(CC(=O)c1ccccc1)c1ccccc1` (configuration not stated), the growth in experiment [1] was 76.2%; in experiment [2], 108%; in experiment [3], 88.8%; in experiment [4], 104%; in experiment [5], 99.5%; in experiment [6], 88.8%. Also, the growth in experiment [7] was 96.1%; in experiment [8], 91.5%.
`FC(F)(F)c1cccc(Nc2ccccc2)c1`: the growth was 101% in experiment [1]; 98.2% in experiment [2]; 101% in experiment [3]; 101% in experiment [4]; 93.5% in experiment [5]; 95.2% in experiment [6]. Besides, the growth in experiment [7] is 98.9%; in experiment [8] it was 102%.
Take `Cc1ccc(C(=O)Nc2ccccc2C(=O)N/N=C(\c2ccccc2)c2ccccn2)cc1`: the growth was 13.4% in experiment [1]; 13.5% in experiment [2]; 28% in experiment [3]; 37.3% in experiment [4]; 11.9% in experiment [5]; 17.9% in experiment [6]. The growth was 29.7% in experiment [7] and 26% in experiment [8].
Regarding `COC(=O)C1NC(=S)N(c2ccc(Cl)cc2)C1/C=C/c1ccccc1` (configuration not stated), the growth in experiment [1] was 88.2%; in experiment [2], 93.8%; in experiment [3], 85.5%; in experiment [4], 108%; in experiment [5], 101%; in experiment [6], 95.6%. Besides, the figures for the growth in experiment [7] and in experiment [8] were 93.2% and 96%, respectively.

Source of the values: PubChem BioAssay (NCI).
